In assay [1] the target is Serine/threonine-protein kinase MARK2 (Homo sapiens) (UniProt Q7KZI7). The following applies: at 1 µM.
Assay [2] addresses PAS domain-containing serine/threonine-protein kinase (Homo sapiens) (UniProt Q96RG2). The following applies: at 0.1 µM.
For assay [3] the target is unchanged. To be noted: at 1 µM.
Assay [4] concerns the target Phosphorylase b kinase gamma catalytic chain, skeletal muscle/heart isoform (Homo sapiens) (UniProt Q16816). The following applies: at 0.1 µM.
The target is the same in assay [5]. The following applies: at 1 µM.
Assay [6] concerns the target T1, Phosphorylase b kinase gamma catalytic chain, liver/testis isoform (Homo sapiens) (UniProt P15735).
T1 sequence (whole entry): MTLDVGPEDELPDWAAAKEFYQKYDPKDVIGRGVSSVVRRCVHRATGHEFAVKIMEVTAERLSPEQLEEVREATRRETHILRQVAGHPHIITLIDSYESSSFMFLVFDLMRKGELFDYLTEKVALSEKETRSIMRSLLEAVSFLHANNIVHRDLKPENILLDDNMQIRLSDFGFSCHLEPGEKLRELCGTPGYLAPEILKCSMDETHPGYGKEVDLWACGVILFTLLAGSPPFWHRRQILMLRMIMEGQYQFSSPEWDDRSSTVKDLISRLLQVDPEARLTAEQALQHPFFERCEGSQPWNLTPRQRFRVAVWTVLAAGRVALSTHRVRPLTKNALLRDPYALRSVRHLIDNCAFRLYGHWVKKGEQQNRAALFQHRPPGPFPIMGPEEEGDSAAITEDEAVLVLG
To be noted: at 0.1 µM.

Assay [7] has as its target T1, Phosphorylase b kinase gamma catalytic chain, liver/testis isoform (Homo sapiens). The following applies: at 1 µM.
In assay [8] the target is Serine/threonine-protein kinase pim-1 (Homo sapiens) (UniProt P11309). To be noted: at 0.1 µM.
Sequence of Serine/threonine-protein kinase pim-1 (Homo sapiens) (P11309 whole entry, looked up): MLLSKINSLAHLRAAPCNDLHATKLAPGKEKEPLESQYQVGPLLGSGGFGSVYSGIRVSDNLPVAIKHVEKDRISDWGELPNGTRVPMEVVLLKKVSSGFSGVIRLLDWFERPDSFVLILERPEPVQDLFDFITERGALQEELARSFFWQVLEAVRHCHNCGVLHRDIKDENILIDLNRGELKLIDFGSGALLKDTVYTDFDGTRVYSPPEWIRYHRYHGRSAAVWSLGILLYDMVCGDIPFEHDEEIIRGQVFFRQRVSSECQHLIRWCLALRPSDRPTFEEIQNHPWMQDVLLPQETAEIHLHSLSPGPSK
For assay [9] the target is unchanged. The following applies: at 1 µM.
Assay [10] deals with Serine/threonine-protein kinase pim-2 (Homo sapiens) (UniProt Q9P1W9). To be noted: at 0.1 µM.
The target is the same in assay [11]. To be noted: at 1 µM.
Assay [12] addresses Serine/threonine-protein kinase pim-3 (Homo sapiens) (UniProt Q86V86). To be noted: at 0.1 µM.
For assay [13] the target is unchanged. The following applies: at 1 µM.
Assay [14] deals with T2, MAP kinase-activated protein kinase 5 (Homo sapiens) (UniProt Q8IW41).
T2 sequence (whole entry): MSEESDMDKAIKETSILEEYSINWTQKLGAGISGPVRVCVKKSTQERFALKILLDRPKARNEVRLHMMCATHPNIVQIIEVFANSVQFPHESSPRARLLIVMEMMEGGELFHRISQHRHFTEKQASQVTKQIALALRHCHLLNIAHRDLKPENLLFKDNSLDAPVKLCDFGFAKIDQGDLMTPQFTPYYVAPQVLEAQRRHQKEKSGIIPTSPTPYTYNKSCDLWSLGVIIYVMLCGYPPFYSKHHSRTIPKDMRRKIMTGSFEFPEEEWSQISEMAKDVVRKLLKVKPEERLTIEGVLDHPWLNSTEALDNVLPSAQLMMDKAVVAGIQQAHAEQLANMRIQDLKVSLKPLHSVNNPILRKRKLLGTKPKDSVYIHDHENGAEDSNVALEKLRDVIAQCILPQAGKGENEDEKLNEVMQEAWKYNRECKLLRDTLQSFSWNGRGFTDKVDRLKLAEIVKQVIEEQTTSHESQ
The following applies: at 0.1 µM.

The target in assay [15] is T2, MAP kinase-activated protein kinase 5 (Homo sapiens). The following applies: at 1 µM.
Assay [16] addresses Serine/threonine-protein kinase SIK1 (Homo sapiens) (UniProt P57059). The following applies: at 0.1 µM.
The target is the same in assay [17]. The following applies: at 1 µM.
Assay [18] deals with Serine/threonine-protein kinase SIK2 (Homo sapiens) (UniProt Q9H0K1). To be noted: at 0.1 µM.
Sequence of Serine/threonine-protein kinase SIK2 (Homo sapiens) (Q9H0K1 whole entry, looked up): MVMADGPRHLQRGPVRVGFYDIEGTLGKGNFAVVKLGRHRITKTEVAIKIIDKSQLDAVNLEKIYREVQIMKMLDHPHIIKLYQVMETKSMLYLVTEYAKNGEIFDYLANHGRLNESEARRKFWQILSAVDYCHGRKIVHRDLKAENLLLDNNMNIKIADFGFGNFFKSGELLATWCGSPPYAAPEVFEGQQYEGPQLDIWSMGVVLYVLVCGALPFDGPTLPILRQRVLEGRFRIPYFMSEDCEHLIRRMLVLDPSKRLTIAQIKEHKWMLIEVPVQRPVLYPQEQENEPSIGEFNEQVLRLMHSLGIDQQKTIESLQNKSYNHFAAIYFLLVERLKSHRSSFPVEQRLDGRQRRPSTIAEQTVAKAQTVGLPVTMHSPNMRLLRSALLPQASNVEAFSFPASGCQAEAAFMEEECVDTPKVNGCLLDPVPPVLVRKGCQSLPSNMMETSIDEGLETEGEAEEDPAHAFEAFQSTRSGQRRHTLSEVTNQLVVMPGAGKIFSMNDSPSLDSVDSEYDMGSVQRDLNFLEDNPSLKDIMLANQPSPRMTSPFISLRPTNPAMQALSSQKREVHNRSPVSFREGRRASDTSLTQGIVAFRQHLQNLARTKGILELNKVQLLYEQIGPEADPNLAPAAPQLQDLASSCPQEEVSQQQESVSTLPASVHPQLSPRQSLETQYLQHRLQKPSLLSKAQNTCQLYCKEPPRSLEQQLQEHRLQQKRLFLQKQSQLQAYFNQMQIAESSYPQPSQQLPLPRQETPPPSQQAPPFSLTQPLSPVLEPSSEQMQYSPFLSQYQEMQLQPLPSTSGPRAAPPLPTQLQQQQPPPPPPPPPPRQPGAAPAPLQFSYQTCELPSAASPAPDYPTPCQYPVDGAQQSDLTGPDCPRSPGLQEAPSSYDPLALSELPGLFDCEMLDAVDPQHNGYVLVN
Assay [19] shares this target. The following applies: at 1 µM.
The target in assay [20] is T3, Serine/threonine-protein kinase TBK1 (Homo sapiens) (UniProt Q9UHD2).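 Further: values are the mean TBK1 inhibition, taken from the GSK PKIS screening data.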
T3 sequence (whole entry): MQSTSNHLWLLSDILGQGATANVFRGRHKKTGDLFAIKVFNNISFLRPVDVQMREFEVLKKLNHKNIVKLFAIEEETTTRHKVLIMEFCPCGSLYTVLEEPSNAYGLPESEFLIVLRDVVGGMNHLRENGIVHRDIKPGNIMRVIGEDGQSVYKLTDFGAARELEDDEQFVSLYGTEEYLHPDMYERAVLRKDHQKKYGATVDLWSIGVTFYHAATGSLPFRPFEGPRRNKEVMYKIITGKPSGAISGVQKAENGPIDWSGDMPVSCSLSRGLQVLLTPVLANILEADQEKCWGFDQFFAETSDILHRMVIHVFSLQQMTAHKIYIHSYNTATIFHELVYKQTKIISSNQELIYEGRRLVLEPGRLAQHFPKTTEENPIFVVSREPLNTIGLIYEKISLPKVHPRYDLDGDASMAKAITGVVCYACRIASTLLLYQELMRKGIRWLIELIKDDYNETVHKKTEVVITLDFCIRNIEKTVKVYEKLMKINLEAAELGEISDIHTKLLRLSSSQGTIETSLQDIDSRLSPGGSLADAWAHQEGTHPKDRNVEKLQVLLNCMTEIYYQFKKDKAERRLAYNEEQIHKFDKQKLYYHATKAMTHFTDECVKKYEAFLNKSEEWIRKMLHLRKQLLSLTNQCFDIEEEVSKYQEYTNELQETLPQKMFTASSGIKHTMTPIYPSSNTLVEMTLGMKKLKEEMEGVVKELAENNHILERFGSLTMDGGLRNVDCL
The following applies: at 0.1 µM.

SMILES strings stand for the structures.

The record followed here is ChEMBL document CHEMBL1961873, “Compounds: GSK PKIS; Assays: Nanosyn kinase panel” (2012).

Sequence of Serine/threonine-protein kinase SIK1 (Homo sapiens) (P57059 whole entry): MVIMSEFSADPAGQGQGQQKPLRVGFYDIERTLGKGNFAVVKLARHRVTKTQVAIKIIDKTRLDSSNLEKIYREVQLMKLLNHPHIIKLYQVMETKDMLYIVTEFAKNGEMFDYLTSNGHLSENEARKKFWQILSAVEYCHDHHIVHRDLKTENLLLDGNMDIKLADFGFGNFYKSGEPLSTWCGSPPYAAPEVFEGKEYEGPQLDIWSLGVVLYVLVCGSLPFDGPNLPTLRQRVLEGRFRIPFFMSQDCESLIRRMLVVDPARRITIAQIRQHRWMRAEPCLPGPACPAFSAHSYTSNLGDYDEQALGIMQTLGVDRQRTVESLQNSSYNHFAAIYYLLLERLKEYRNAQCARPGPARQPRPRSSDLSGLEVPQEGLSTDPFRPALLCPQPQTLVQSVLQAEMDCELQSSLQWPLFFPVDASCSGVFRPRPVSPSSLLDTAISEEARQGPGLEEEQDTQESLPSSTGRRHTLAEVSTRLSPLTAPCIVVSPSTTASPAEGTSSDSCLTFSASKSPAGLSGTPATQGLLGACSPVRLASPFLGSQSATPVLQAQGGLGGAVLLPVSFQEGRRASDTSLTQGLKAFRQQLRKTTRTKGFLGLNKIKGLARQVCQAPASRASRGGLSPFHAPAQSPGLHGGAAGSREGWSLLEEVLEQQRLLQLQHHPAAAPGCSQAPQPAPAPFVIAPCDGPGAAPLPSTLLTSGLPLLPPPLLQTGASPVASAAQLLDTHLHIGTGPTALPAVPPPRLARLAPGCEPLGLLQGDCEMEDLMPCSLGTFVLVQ
Sequence of PAS domain-containing serine/threonine-protein kinase (Homo sapiens) (Q96RG2 whole entry, the tested form may be a part): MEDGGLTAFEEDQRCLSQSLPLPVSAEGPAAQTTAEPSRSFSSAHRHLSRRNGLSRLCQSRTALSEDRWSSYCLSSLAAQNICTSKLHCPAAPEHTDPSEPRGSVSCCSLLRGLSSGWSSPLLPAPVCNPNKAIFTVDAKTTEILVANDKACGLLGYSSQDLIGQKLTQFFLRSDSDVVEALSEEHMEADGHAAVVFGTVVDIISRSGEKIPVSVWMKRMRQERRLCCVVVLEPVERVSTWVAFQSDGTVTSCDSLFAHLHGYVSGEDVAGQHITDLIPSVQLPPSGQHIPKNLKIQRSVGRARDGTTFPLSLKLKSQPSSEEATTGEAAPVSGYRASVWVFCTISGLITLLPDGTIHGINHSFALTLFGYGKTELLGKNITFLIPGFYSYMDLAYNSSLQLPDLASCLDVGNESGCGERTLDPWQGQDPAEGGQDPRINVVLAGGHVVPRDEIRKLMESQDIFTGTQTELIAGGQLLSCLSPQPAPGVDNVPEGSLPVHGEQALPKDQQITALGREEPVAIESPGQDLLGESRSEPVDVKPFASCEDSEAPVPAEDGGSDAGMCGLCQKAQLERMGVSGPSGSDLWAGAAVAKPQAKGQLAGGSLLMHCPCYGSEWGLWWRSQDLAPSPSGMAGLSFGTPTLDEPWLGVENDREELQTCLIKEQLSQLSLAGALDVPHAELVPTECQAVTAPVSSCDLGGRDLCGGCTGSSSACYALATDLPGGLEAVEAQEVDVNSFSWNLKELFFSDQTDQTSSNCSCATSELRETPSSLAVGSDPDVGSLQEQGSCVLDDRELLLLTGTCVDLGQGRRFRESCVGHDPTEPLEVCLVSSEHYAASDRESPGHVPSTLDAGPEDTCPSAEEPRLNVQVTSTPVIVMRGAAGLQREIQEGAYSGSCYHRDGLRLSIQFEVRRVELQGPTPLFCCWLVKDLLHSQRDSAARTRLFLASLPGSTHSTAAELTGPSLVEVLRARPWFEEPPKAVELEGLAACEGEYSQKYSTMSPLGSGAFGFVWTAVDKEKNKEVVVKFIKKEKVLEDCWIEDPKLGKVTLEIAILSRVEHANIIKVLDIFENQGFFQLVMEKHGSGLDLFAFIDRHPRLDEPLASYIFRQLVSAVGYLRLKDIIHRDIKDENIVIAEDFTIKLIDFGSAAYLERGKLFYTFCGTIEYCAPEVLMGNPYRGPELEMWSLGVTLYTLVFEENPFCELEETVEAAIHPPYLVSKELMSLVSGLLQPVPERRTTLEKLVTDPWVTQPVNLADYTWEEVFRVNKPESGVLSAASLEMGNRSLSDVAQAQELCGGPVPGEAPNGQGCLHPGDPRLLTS
Sequence of Serine/threonine-protein kinase MARK2 (Homo sapiens) (Q7KZI7 whole entry, the tested form may be a part): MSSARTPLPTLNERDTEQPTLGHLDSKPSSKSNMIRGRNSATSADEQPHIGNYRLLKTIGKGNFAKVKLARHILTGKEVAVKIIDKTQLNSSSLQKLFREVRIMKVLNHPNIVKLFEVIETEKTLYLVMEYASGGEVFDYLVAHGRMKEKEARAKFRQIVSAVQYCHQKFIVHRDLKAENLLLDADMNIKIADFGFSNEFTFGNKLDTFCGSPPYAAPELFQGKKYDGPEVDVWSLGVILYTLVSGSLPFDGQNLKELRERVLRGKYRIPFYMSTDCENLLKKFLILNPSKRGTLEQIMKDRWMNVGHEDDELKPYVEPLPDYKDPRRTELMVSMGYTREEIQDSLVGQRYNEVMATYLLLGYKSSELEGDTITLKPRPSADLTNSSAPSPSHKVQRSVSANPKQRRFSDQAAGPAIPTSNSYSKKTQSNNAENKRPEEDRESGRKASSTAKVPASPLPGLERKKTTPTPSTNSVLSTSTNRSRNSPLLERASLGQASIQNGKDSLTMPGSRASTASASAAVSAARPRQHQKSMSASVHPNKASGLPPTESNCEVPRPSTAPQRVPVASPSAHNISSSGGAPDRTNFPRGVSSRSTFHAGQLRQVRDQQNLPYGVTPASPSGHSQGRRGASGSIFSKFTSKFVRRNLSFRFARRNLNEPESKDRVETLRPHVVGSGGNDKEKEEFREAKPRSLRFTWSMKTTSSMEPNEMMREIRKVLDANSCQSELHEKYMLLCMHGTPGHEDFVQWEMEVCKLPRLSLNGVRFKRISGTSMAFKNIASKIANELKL
Sequence of Phosphorylase b kinase gamma catalytic chain, skeletal muscle/heart isoform (Homo sapiens) (Q16816 whole entry, looked up, canonical isoform): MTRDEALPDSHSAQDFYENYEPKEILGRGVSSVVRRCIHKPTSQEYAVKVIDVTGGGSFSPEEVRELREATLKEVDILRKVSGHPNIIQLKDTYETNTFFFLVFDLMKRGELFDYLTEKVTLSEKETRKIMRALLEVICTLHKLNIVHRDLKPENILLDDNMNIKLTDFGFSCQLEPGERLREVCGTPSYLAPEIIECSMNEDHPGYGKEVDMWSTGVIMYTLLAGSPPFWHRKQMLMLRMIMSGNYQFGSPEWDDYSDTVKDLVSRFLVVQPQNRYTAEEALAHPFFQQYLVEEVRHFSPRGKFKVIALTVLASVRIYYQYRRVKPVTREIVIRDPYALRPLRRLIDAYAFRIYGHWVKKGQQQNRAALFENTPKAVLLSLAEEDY

The term inhibition denotes the drop in the measured response relative to a control, in per cent. In the case of `COC(=O)Nc1nc2cc(Oc3ccc(NC(=O)Nc4ccccc4)cc3)ccc2[nH]1`, the inhibition in assay [1] was -0.9%; in [2], 0.34%; in [3], 1.02%; in assay [4], 4.15%; in assay [5] it was 5.64%; in assay [6] it was 4.43%. In addition, the inhibition in assay [7] was 6.25%; in assay [8] it was -0.24%; in assay [9], 0.02%; in assay [10] it was 0.15%; in assay [11], 0.64%; in [12] it was -0.27%. For the same compound, the inhibition in assay [13] is 0.79%; in assay [14], 1.73%; in assay [15], 2.59%; in assay [16] it was 1.17%; in assay [17], 7.79%; in assay [18], 1.28%. Also, the inhibition in assay [19] was 9.23%; in [20] it was -0.2%.

For the compound `Cn1c(-c2nonc2N)nc2cnccc21`, the inhibition in [1] was 4.69%; in assay [2], 0.4%; in assay [3], -0.76%; in assay [4] it was 1.82%; in assay [5], 0.15%; in [6], 4.05%. The inhibition in assay [7] was 1.59%; in assay [8] it was 2.15%; in assay [9], 16.4%; in assay [10], -0.31%; in assay [11], 1.87%; in [12], -0.24%. Further, the inhibition in assay [13] was 7.16%; in [14], 1.23%; in assay [15], 0.93%; in assay [16] it was 4.82%; in [17] it was 8.47%; in assay [18] it was 5.17%. Moreover, the inhibition is -0.26% in assay [19] and 1.34% in assay [20].

In the case of `CCOc1ccc2c(-c3ccnc(Nc4cc(OC)cc(C(F)(F)F)c4)n3)cnn2n1`, the inhibition stood at 1.23% in [1]; 0% in [2]; 0.64% in assay [3]; 1.57% in assay [4]; 0.94% in [5]; 0.61% in [6]. The inhibition was 0.99% in [7]; 0.51% in assay [8]; -0.17% in assay [9]; -0.46% in assay [10]; -0.11% in assay [11]; 1.13% in [12]. For the same compound, the inhibition is 1.42% in assay [13]; -0.27% in assay [14]; -0.8% in assay [15]; 2.02% in assay [16]; 6.72% in assay [17]; -0.16% in assay [18]. Moreover, the inhibition in [19] was 2.02%; in assay [20] it was -0.57%.

For `NS(=O)(=O)c1ccc(N/N=C2\C(=O)Nc3ccc(C(=O)NCc4ccncc4)cc32)cc1`, the inhibition turned out to be 21.3% in [1]; 0.76% in assay [2]; 2.6% in [3]; 5.19% in assay [4]; 28.9% in [5]; 4.99% in assay [6]. Also, the inhibition is 11.4% in assay [7]; 1.75% in [8]; 7.29% in [9]; 0.12% in assay [10]; 4.93% in assay [11]; 1.9% in [12]. Besides, the inhibition was 8.56% in assay [13]; 1.84% in [14]; 6.01% in assay [15]; 3.99% in [16]; 19.8% in assay [17]; 6.03% in assay [18]. The inhibition in [19] is 17.1%; in [20], 3.83%.

Consider `Fc1cccc(COc2ccc(Nc3ncncc3C#Cc3ccccc3)cc2Cl)c1`, for which the inhibition in assay [1] worked out at 1.05%; in assay [2], 0.76%; in assay [3], 1.64%; in assay [4], 3.8%; in [5], 5.87%; in assay [6] it was 5.59%. In addition, the inhibition is 8.15% in assay [7]; 0.46% in [8]; 1.07% in [9]; 0.52% in assay [10]; 1.48% in assay [11]; -0.8% in assay [12]. Moreover, the inhibition was 3.6% in assay [13]; 2.08% in assay [14]; 4.3% in [15]; 3.74% in assay [16]; 5.31% in assay [17]; 9.03% in assay [18]. Also, the inhibition in assay [19] turned out to be 6.72%; in assay [20], 5.15%.

With `CS(=O)(=O)CCNCc1ccc(-c2ccc3ncnc(Nc4ccc(OCc5cccc(C(F)(F)F)c5)cc4)c3c2)o1`, the inhibition in assay [1] is 5.07%; in assay [2], -1.03%; in assay [3], -1.02%; in assay [4], 2.44%; in assay [5] it was 4.94%; in [6] it was 5.95%. Besides, the inhibition was 4.97% in assay [7]; 1.96% in assay [8]; 3.18% in [9]; -0.68% in assay [10]; -0.48% in assay [11]; 1.17% in [12]. Besides, the inhibition came to 4.36% in [13]; 1.34% in [14]; 1.44% in assay [15]; 1.69% in assay [16]; 7.19% in assay [17]; 6.4% in assay [18]. Also, the values for the inhibition in assay [19] and in assay [20] were 8% and 3.15%, respectively.

Regarding `Fc1ccc(Nc2nccc(-c3c(-c4ccc(C(F)(F)F)cc4)nn4ncccc34)n2)cc1F`, the inhibition in assay [1] is 2.64%; in [2] it was 0.46%; in assay [3], -1.14%; in assay [4], -0.56%; in assay [5], 1.84%; in [6] it was 3.81%. For the same compound, the inhibition in assay [7] is 0.35%; in assay [8], 1.07%; in [9], 0.89%; in assay [10], 0.92%; in assay [11] it was 5.02%; in assay [12], -0.88%. Moreover, the inhibition in [13] was -1%; in assay [14], 0.6%; in [15] it was -0.23%; in assay [16] it was 5.43%; in assay [17], 3.1%; in assay [18] it was 3.76%. For the same compound, the inhibition was 2.08% in assay [19] and -0.07% in assay [20].
